Data taken from the supplement of paper PMC7765376.
Structures can show the parent of a compound that is named as a salt. In all, about 1,500 compounds were measured (“Excess HSA synergy score (sum over dose matrix of excess over highest single agent)”: median about 43, lowest 2% from about -900 on). What follows is part of a selection rich in the lowest values, with near analogues and random picks from the rest.

Test system: PEO-1
Assay: Excess HSA synergy score (sum over dose matrix of excess over highest single agent) (score (summed % response)); higher = less synergy / more antagonism (negative = synergy)
Conditions: 72 h, read-out: viability/apoptosis luminescence (CellTiter-Glo or Caspase3-Glo / not stated per table)
[1] = matrix design: 6x6, 5-fold dilutions (primary screen)
[2] = matrix design: 10x10, 9-step dilutions (confirmatory)

| SMILES | Excess HSA synergy score [1] | Excess HSA synergy score [2] |
| --- | --- | --- |
| COc1ccc(-c2ccc3c(N4CCOCC4)nc(N4C[C@@H](C)O[C@@H](C)C4)nc3n2)cc1CO + CC[C@H](NC(=O)[C@H](C)NC)C(=O)N1C[C@@H](O)C[C@H]1Cc1c(-c2[nH]c3cc(F)ccc3c2C[C@@H]2C[C@H](O)CN2C(=O)[C@H](CC)NC(=O)[C@H](C)NC)[nH]c2cc(F)ccc12 [Birinapant] | -161 |  |
| CC[C@@H]1C(=O)N(C)c2cnc(Nc3ccc(C(=O)N[C@H]4CC[C@H](N5CCN(CC6CC6)CC5)CC4)cc3OC)nc2N1C(C)C [Volasertib] + CC[C@H](NC(=O)[C@H](C)NC)C(=O)N1C[C@@H](O)C[C@H]1Cc1c(-c2[nH]c3cc(F)ccc3c2C[C@@H]2C[C@H](O)CN2C(=O)[C@H](CC)NC(=O)[C@H](C)NC)[nH]c2cc(F)ccc12 [Birinapant] | 22.4 | -1030 |
| Cc1nc(N)ncc1-c1nc(N2CCOCC2)c2sc(C(C)(C)O)cc2n1 + CC[C@H](NC(=O)[C@H](C)NC)C(=O)N1C[C@@H](O)C[C@H]1Cc1c(-c2[nH]c3cc(F)ccc3c2C[C@@H]2C[C@H](O)CN2C(=O)[C@H](CC)NC(=O)[C@H](C)NC)[nH]c2cc(F)ccc12 [Birinapant] | -47.1 |  |
| COc1ccc(S(=O)(=O)N(C(C)=O)c2ccccc2/C=C/c2cc[n+]([O-])cc2)cc1 + CC[C@H](NC(=O)[C@H](C)NC)C(=O)N1C[C@@H](O)C[C@H]1Cc1c(-c2[nH]c3cc(F)ccc3c2C[C@@H]2C[C@H](O)CN2C(=O)[C@H](CC)NC(=O)[C@H](C)NC)[nH]c2cc(F)ccc12 [Birinapant] | -72.6 |  |
| CN1CC2c3ccccc3Oc3ccc(Cl)cc3C2C1 (configuration not stated) [Asenapine maleate] + CC[C@H](NC(=O)[C@H](C)NC)C(=O)N1C[C@@H](O)C[C@H]1Cc1c(-c2[nH]c3cc(F)ccc3c2C[C@@H]2C[C@H](O)CN2C(=O)[C@H](CC)NC(=O)[C@H](C)NC)[nH]c2cc(F)ccc12 [Birinapant] | 164 |  |
| N#Cc1ccc(COC[C@H]2O[C@@H](n3c(NCc4ccc(Cl)c(Cl)c4)nc4c(N)ncnc43)[C@H](O)[C@@H]2O)cc1 + CC[C@H](NC(=O)[C@H](C)NC)C(=O)N1C[C@@H](O)C[C@H]1Cc1c(-c2[nH]c3cc(F)ccc3c2C[C@@H]2C[C@H](O)CN2C(=O)[C@H](CC)NC(=O)[C@H](C)NC)[nH]c2cc(F)ccc12 [Birinapant] | -237 |  |
| N#CN=C(NCCCCCCOc1ccc(Cl)cc1)Nc1ccncc1 + CC[C@H](NC(=O)[C@H](C)NC)C(=O)N1C[C@@H](O)C[C@H]1Cc1c(-c2[nH]c3cc(F)ccc3c2C[C@@H]2C[C@H](O)CN2C(=O)[C@H](CC)NC(=O)[C@H](C)NC)[nH]c2cc(F)ccc12 [Birinapant] | -214 | -1410 |
| O=C(O)c1ccc(-c2cc3cccnc3c(-c3ccc4nonc4c3)n2)cc1 + CC[C@H](NC(=O)[C@H](C)NC)C(=O)N1C[C@@H](O)C[C@H]1Cc1c(-c2[nH]c3cc(F)ccc3c2C[C@@H]2C[C@H](O)CN2C(=O)[C@H](CC)NC(=O)[C@H](C)NC)[nH]c2cc(F)ccc12 [Birinapant] | -117 |  |
| C/C(=N\NC(=S)N1CCC1)c1ccccn1 + CC[C@H](NC(=O)[C@H](C)NC)C(=O)N1C[C@@H](O)C[C@H]1Cc1c(-c2[nH]c3cc(F)ccc3c2C[C@@H]2C[C@H](O)CN2C(=O)[C@H](CC)NC(=O)[C@H](C)NC)[nH]c2cc(F)ccc12 [Birinapant] | -323 | -1630 |
| COc1ccc(-c2nc(N3CCOCC3)c3sc(CN(C)c4ncc(C(=O)NO)cn4)cc3n2)cn1 + CC[C@H](NC(=O)[C@H](C)NC)C(=O)N1C[C@@H](O)C[C@H]1Cc1c(-c2[nH]c3cc(F)ccc3c2C[C@@H]2C[C@H](O)CN2C(=O)[C@H](CC)NC(=O)[C@H](C)NC)[nH]c2cc(F)ccc12 [Birinapant] | -204 | -1340 |
| COc1ccc(-n2nc(C(N)=O)c3c2C(=O)N(c2ccc(N4CCCCC4=O)cc2)CC3)cc1 [Apixaban] + CC[C@H](NC(=O)[C@H](C)NC)C(=O)N1C[C@@H](O)C[C@H]1Cc1c(-c2[nH]c3cc(F)ccc3c2C[C@@H]2C[C@H](O)CN2C(=O)[C@H](CC)NC(=O)[C@H](C)NC)[nH]c2cc(F)ccc12 [Birinapant] | -103 |  |
| CCOC(=O)N1c2ccc(C(F)(F)F)cc2[C@@H](N(Cc2cc(C(F)(F)F)cc(C(F)(F)F)c2)C(=O)OC)C[C@H]1CC [Torcetrapib] + CC[C@H](NC(=O)[C@H](C)NC)C(=O)N1C[C@@H](O)C[C@H]1Cc1c(-c2[nH]c3cc(F)ccc3c2C[C@@H]2C[C@H](O)CN2C(=O)[C@H](CC)NC(=O)[C@H](C)NC)[nH]c2cc(F)ccc12 [Birinapant] | -42.4 |  |
| CC[C@@H]1C(=O)N(C)c2cnc(Nc3ccc(C(=O)NC4CCN(C)CC4)cc3OC)nc2N1C1CCCC1 + CC[C@H](NC(=O)[C@H](C)NC)C(=O)N1C[C@@H](O)C[C@H]1Cc1c(-c2[nH]c3cc(F)ccc3c2C[C@@H]2C[C@H](O)CN2C(=O)[C@H](CC)NC(=O)[C@H](C)NC)[nH]c2cc(F)ccc12 [Birinapant] | -84.2 |  |
| O=C(O)c1ccccc1C(=O)Nc1ccc(-c2ccccc2)cc1 [Kartogenin] + CC[C@H](NC(=O)[C@H](C)NC)C(=O)N1C[C@@H](O)C[C@H]1Cc1c(-c2[nH]c3cc(F)ccc3c2C[C@@H]2C[C@H](O)CN2C(=O)[C@H](CC)NC(=O)[C@H](C)NC)[nH]c2cc(F)ccc12 [Birinapant] | 460 |  |
| O=C1NC(=O)[C@@H](c2cn3c4c(cccc24)CCC3)[C@@H]1c1c[nH]c2ccccc12 [Tivantinib] + CC[C@H](NC(=O)[C@H](C)NC)C(=O)N1C[C@@H](O)C[C@H]1Cc1c(-c2[nH]c3cc(F)ccc3c2C[C@@H]2C[C@H](O)CN2C(=O)[C@H](CC)NC(=O)[C@H](C)NC)[nH]c2cc(F)ccc12 [Birinapant] | -96.6 |  |
| CN(C)/[N+]([O-])=N/Oc1cc(ON[N+](=O)N2CCN(C(=O)c3cc(Cc4n[nH]c(=O)c5ccccc45)ccc3F)CC2)c([N+](=O)[O-])cc1[N+](=O)[O-] + CC[C@H](NC(=O)[C@H](C)NC)C(=O)N1C[C@@H](O)C[C@H]1Cc1c(-c2[nH]c3cc(F)ccc3c2C[C@@H]2C[C@H](O)CN2C(=O)[C@H](CC)NC(=O)[C@H](C)NC)[nH]c2cc(F)ccc12 [Birinapant] | 162 |  |

| SMILES | Excess HSA synergy score [1] | Excess HSA synergy score [2] |
| --- | --- | --- |
| Nc1nc(=O)c2c([nH]1)NCC(CNc1ccc(C(=O)N[C@@H](CCC(=O)O)C(=O)O)cc1)N2C=O (some centres not stated) [Calcium folinate] + CC[C@H](NC(=O)[C@H](C)NC)C(=O)N1C[C@@H](O)C[C@H]1Cc1c(-c2[nH]c3cc(F)ccc3c2C[C@@H]2C[C@H](O)CN2C(=O)[C@H](CC)NC(=O)[C@H](C)NC)[nH]c2cc(F)ccc12 [Birinapant] | 148 |  |
| COc1cc(C(=O)NC2CCN(C)CC2)ccc1Nc1ncc2c(n1)N(C1CCCC1)CCC(=O)N2C(C)C + CC[C@H](NC(=O)[C@H](C)NC)C(=O)N1C[C@@H](O)C[C@H]1Cc1c(-c2[nH]c3cc(F)ccc3c2C[C@@H]2C[C@H](O)CN2C(=O)[C@H](CC)NC(=O)[C@H](C)NC)[nH]c2cc(F)ccc12 [Birinapant] | 135 |  |
| CC(C)(O)c1cc2nc(-c3cnc(N)nc3)nc(N3CCOCC3)c2s1 + CC[C@H](NC(=O)[C@H](C)NC)C(=O)N1C[C@@H](O)C[C@H]1Cc1c(-c2[nH]c3cc(F)ccc3c2C[C@@H]2C[C@H](O)CN2C(=O)[C@H](CC)NC(=O)[C@H](C)NC)[nH]c2cc(F)ccc12 [Birinapant] | 72.3 |  |
| COC(=O)Nc1ccc(-c2nc(N3CCOCC3)c3cnn(C4CCN(C(=O)OC)CC4)c3n2)cc1 + CC[C@H](NC(=O)[C@H](C)NC)C(=O)N1C[C@@H](O)C[C@H]1Cc1c(-c2[nH]c3cc(F)ccc3c2C[C@@H]2C[C@H](O)CN2C(=O)[C@H](CC)NC(=O)[C@H](C)NC)[nH]c2cc(F)ccc12 [Birinapant] | -64.3 |  |
| CCOC(=O)N1CCN(/[N+]([O-])=N/Oc2ccc([N+](=O)[O-])cc2C#N)CC1 + CC[C@H](NC(=O)[C@H](C)NC)C(=O)N1C[C@@H](O)C[C@H]1Cc1c(-c2[nH]c3cc(F)ccc3c2C[C@@H]2C[C@H](O)CN2C(=O)[C@H](CC)NC(=O)[C@H](C)NC)[nH]c2cc(F)ccc12 [Birinapant] | 10.9 |  |
| CN1CCCC(n2nc(Cc3ccc(Cl)cc3)c3ccccc3c2=O)CC1 (configuration not stated) [Azelastine hydrochloride] + CC[C@H](NC(=O)[C@H](C)NC)C(=O)N1C[C@@H](O)C[C@H]1Cc1c(-c2[nH]c3cc(F)ccc3c2C[C@@H]2C[C@H](O)CN2C(=O)[C@H](CC)NC(=O)[C@H](C)NC)[nH]c2cc(F)ccc12 [Birinapant] | -156 |  |
| CN(C)c1nc(Cc2ccc(NC(=O)c3ccc4ccccc4c3)cc2)nc(Cl)c1CC(=O)O + CC[C@H](NC(=O)[C@H](C)NC)C(=O)N1C[C@@H](O)C[C@H]1Cc1c(-c2[nH]c3cc(F)ccc3c2C[C@@H]2C[C@H](O)CN2C(=O)[C@H](CC)NC(=O)[C@H](C)NC)[nH]c2cc(F)ccc12 [Birinapant] | 169 |  |
| N=C(NCCCCCCNC(=N)NC(=N)Nc1ccc(Cl)cc1)NC(=N)Nc1ccc(Cl)cc1 [Chlorhexidine] + CC[C@H](NC(=O)[C@H](C)NC)C(=O)N1C[C@@H](O)C[C@H]1Cc1c(-c2[nH]c3cc(F)ccc3c2C[C@@H]2C[C@H](O)CN2C(=O)[C@H](CC)NC(=O)[C@H](C)NC)[nH]c2cc(F)ccc12 [Birinapant] | -4.24 |  |
| CCc1cccc(CC)c1NC(=O)N1Cc2[nH]nc(NC(=O)c3ccc(N4CCN(C)CC4)cc3)c2C1 + CC[C@H](NC(=O)[C@H](C)NC)C(=O)N1C[C@@H](O)C[C@H]1Cc1c(-c2[nH]c3cc(F)ccc3c2C[C@@H]2C[C@H](O)CN2C(=O)[C@H](CC)NC(=O)[C@H](C)NC)[nH]c2cc(F)ccc12 [Birinapant] | -207 |  |
| CN1C(=O)C[C@@H](C(=O)N[C@@H](Cc2c[nH]cn2)C(=O)N2CCC[C@H]2C(N)=O)NC1=O [Taltirelin] + CC[C@H](NC(=O)[C@H](C)NC)C(=O)N1C[C@@H](O)C[C@H]1Cc1c(-c2[nH]c3cc(F)ccc3c2C[C@@H]2C[C@H](O)CN2C(=O)[C@H](CC)NC(=O)[C@H](C)NC)[nH]c2cc(F)ccc12 [Birinapant] | 10.4 |  |
| CC(C)C[C@@H](C=O)NC(=O)[C@H](CC(C)C)NC(=O)[C@H](CC(C)C)NC(=O)OCc1ccccc1 + CC[C@H](NC(=O)[C@H](C)NC)C(=O)N1C[C@@H](O)C[C@H]1Cc1c(-c2[nH]c3cc(F)ccc3c2C[C@@H]2C[C@H](O)CN2C(=O)[C@H](CC)NC(=O)[C@H](C)NC)[nH]c2cc(F)ccc12 [Birinapant] | 36.9 |  |
| O=C(c1cc(Cc2n[nH]c(=O)c3ccccc23)ccc1F)N1CCN(C(=O)C2CC2)CC1 [Olaparib] + CC[C@H](NC(=O)[C@H](C)NC)C(=O)N1C[C@@H](O)C[C@H]1Cc1c(-c2[nH]c3cc(F)ccc3c2C[C@@H]2C[C@H](O)CN2C(=O)[C@H](CC)NC(=O)[C@H](C)NC)[nH]c2cc(F)ccc12 [Birinapant] | -98.9 | -1730 |
| O=C(NC1CC1)c1cccc(-c2ccc3c(NC(=O)C4CC4)n[nH]c3c2)c1 + CC[C@H](NC(=O)[C@H](C)NC)C(=O)N1C[C@@H](O)C[C@H]1Cc1c(-c2[nH]c3cc(F)ccc3c2C[C@@H]2C[C@H](O)CN2C(=O)[C@H](CC)NC(=O)[C@H](C)NC)[nH]c2cc(F)ccc12 [Birinapant] | 81.8 |  |
| Cc1n[nH]c(C)c1Cc1sc2c(c1C(=O)N1C[C@H](O)CO1)c(=O)n(C)c(=O)n2CC(C)C + CC[C@H](NC(=O)[C@H](C)NC)C(=O)N1C[C@@H](O)C[C@H]1Cc1c(-c2[nH]c3cc(F)ccc3c2C[C@@H]2C[C@H](O)CN2C(=O)[C@H](CC)NC(=O)[C@H](C)NC)[nH]c2cc(F)ccc12 [Birinapant] | 60.3 |  |
| NC[C@H]1O[C@H](O[C@H]2[C@H](O)[C@@H](O[C@H]3O[C@H](CO)[C@@H](O)[C@H](N)[C@H]3O)[C@H](N)C[C@@H]2N)[C@H](O)[C@@H](O)[C@@H]1O [Kanamycin] + CC[C@H](NC(=O)[C@H](C)NC)C(=O)N1C[C@@H](O)C[C@H]1Cc1c(-c2[nH]c3cc(F)ccc3c2C[C@@H]2C[C@H](O)CN2C(=O)[C@H](CC)NC(=O)[C@H](C)NC)[nH]c2cc(F)ccc12 [Birinapant] | -24.6 |  |
| O=S(=O)(O)c1ccc2cc(N=Nc3cc(S(=O)(=O)O)c4cccnc4c3O)ccc2c1 + CC[C@H](NC(=O)[C@H](C)NC)C(=O)N1C[C@@H](O)C[C@H]1Cc1c(-c2[nH]c3cc(F)ccc3c2C[C@@H]2C[C@H](O)CN2C(=O)[C@H](CC)NC(=O)[C@H](C)NC)[nH]c2cc(F)ccc12 [Birinapant] | 130 |  |
